# Rows were chosen to be rich in hits. Some 19% of all compounds tested hit in one or more screens of this group.
# HT1080 IDH1KD tx: qHTS for induction of synthetic lethality in tumor cells producing 2HG: qHTS for the HT-1080-IDH1KD cell line. HT-1080 IDH1 knockdown viability, ATP luminescence, 48 h. Potency, µM (highest dose often 46.1 µM), without a hit: at the top dose activity, negative = toxicity, most hits filed as cytotoxic. hit rate 2% among 360,000. AID 686971, 2013;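 further: potency means the concentration at half of the fitted maximal effect; 0% = DMSO wells and -100% = cell-free medium wells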
#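 In this qHTS, HT-1080 cells depleted of IDH1 are exposed for 48 h at 37 °C to compound titrations. Toxicity is scored from CellTiter-Glo luminescence, with DMSO as full viability and medium alone as none.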
# HT1080-NT tox: qHTS for induction of synthetic lethality in tumor cells producing 2HG: qHTS for the HT-1080-NT fibrosarcoma cell line | HT-1080-NT fibrosarcoma viability, CellTiter-Glo ATP luminescence, 48 h | Potency, µM (highest dose often 46.1 µM), for the others: at the highest dose activity, negative = less viability, most hits filed as cytotoxic | hit rate 1.6% among 360,000 | AID 686970, 2013;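 further: NT is the 2HG producing partner of a matched IDH1 knockdown line; potency means the concentration at half of the fitted maximal effect; 0% = DMSO-treated cells and -100% = media-only wells without cells; nearly all actives have a fitted effect of over 55% in size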
#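 Toxicity toward the 2HG-producing NT line was scored as %Activity, normalised to DMSO and no-cell wells, from CellTiter-Glo luminescence after 48 hours' treatment.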
# uPA generation: qHTS for Inhibitors of Cell Surface uPA Generation. Potency, µM (top dose mostly 38.3 µM), for the others: at the top dose activity change, negative = inhibition, actives largely listed as inhibitors. AID 540303, 2011. hit rate 0.31% among 330,000. cell surface uPA generation assay, qHTS; active means well fitted inhibition curve with a large enough effect; inconclusive means small, poorly fitted or top-dose-only effect; inactive means no such curve, though single readings can be large or run the other way; tested in mouse RAW 264.7 cells; further: potency means the concentration at half of the fitted maximal effect; nearly all actives have a fitted effect of over 55% in size
# IL1B secr inh: qHTS for Inhibitors of Inflammasome Signaling: IL-1-beta AlphaLISA Primary Screen. THP-1 LPS/ATP IL-1B secretion, AlphaLISA, 16 h; hits give low values. AID 743279, 2014. hit rate 4.7% among 360,000. activity change, % at 57.5 µM; in the data active means activity change below about -50%; inconclusive means mostly about -30% to -49%
#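 THP-1 cells pretreated 1 hr with compounds (up to 57.5 uM final), then stimulated with LPS (250 ng/mL final) plus ATP (1.25 mM final); secreted IL-1B measured by AlphaLISA after 16 hr, decreased signal indicating inhibition.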
# DT40 TDP1 CPT: qHTS for Inhibitors of human tyrosyl-DNA phosphodiesterase 1 (TDP1): qHTS in cells in presence of CPT. chicken DT40 Tdp1-/-;hTDP1 cells + 20 nM CPT, ATP luminescence, 48 h. Potency, µM (top dose mostly 46.2 µM), inactives show at the highest dose activity change, negative = growth inhibition, most hits filed as inhibitors. hit rate 12% among 420,000. AID 686979, 2013; further: potency means the concentration at half of the fitted maximal effect; nearly all actives have a fitted effect of over 55% in size
#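 Chicken DT40 Tdp1-/- cells complemented with human TDP1, 400 cells/well, exposed to compounds plus 20 nM camptothecin for at least 48 h at 37 C; viability read as ATP content by CellTiter-Glo luminescence.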
# DT40 TDP1 no CPT: qHTS for Inhibitors of human tyrosyl-DNA phosphodiesterase 1 (TDP1): qHTS in cells in absence of CPT | DT40 Tdp1-/- hTDP1 cells, no CPT, ATP luminescence, 48 h | Potency, µM (series often up to 46.2 µM), for the others: top-dose activity change, negative = growth inhibition, actives largely listed as inhibitors | hit rate 15% among 420,000 | AID 686978, 2013; further: potency means the concentration at half of the fitted maximal effect; nearly all actives have a fitted effect of over 55% in size
#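 Cells were dispensed at 400 per well, compounds added by pin tool, plates incubated ≥48 hr at 37 °C, then CellTiter-Glo added for 30 min at room temperature before luminescence reading. Line: DT40 Tdp1-/- complemented with hTDP1; camptothecin omitted.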
# Numbers without * were called inactive; ? = inconclusive; . = not tested or not shown. Unless noted, the call rests on the fitted dose curve; in most records, active means well fitted curve in the direction sought with a large enough effect; inconclusive means small, poorly fitted or top-dose-only effect, or another doubt; inactive means no such curve, though single readings can be large; an effect the other way counts as inactive or inconclusive. Unless noted, on the % scale 0 is the no-effect control and ±100 the full control effect.
SMILES,HT1080 IDH1KD tx,HT1080-NT tox,uPA generation,IL1B secr inh,DT40 TDP1 CPT,DT40 TDP1 no CPT
CC(=O)Nc1ccc(Nc2ccc(S(=O)(=O)C(F)(F)F)cc2[N+](=O)[O-])cc1,-21%,-15%,-5%,-60*,?,21µM*
COc1cccc(-c2cnc3c(NC(C)=O)cc(-c4ccc(S(C)(=O)=O)cc4)cn23)c1,?,?,.,?,?,23µM*
CC(C)c1cccc(-c2csc(C(O)c3cccc(Cl)c3)n2)c1 (centres undefined),?,?,.,10,23µM*,21µM*
COc1ccc(N2CC(NC(=O)C3CC3)CC2=O)cc1 (centres undefined),.,.,.,.,14%,-12%
OC[C@@H](O)COc1cccc2ccccc12,.,.,.,.,5%,-14%
CCOc1ccc(N2CC(C(=O)NCCc3ccc(S(N)(=O)=O)cc3)CC2=O)cc1 (centres undefined),16%,-1%,-1%,-2,2%,-2%
Cc1cc(C(F)(F)F)c(C#N)c(SCC(=O)Nc2nc3ccccc3s2)n1,18µM*,?,-4%,0,?,18µM*
Cc1nc2c(C#N)c(C)[nH]n2c(=O)c1Cc1ccccc1,12%,1%,5%,21,-18%,-9%
COc1cccc(-c2nc(-c3cccc(C)c3)nc3cc(Cl)ccc23)c1,5%,20%,.,61,-6%,-10%
O=C(Nc1ccc2nn(-c3ccccc3)nc2c1)c1cccnc1,0%,1%,19%,?,?,16µM*
Clc1cccc(CNCCNCc2cccc(Cl)c2)c1,-18%,-26%,-8%,-53*,-22%,?
COc1ccc(CNC(=O)CN(Cc2ccc(C)cc2)C(=O)c2csnn2)cc1,7%,4%,3%,7,0%,-11%
COc1ccc(OC)c(C2Nc3c(Cl)ccc(C(=O)O)c3C3C=CCC32)c1 (centres undefined),?,?,-5%,-57*,?,?
Cc1ccc(NC(=O)CCl)cc1S(=O)(=O)N1CCCCCC1,8.2µM*,16µM*,-17%,-87*,2.1µM*,2.6µM*
O=C(CC1N=C2c3ccccc3N=C(SCC(=O)Nc3cccc(Cl)c3)N2C1=O)NCc1cccs1 (centres undefined),.,.,.,.,?,23µM*
CCCCC(CC)CNC(=O)CCCCCn1c(=O)[nH]c2ccsc2c1=O (centres undefined),.,.,.,.,?,23µM*
COc1ccc(N(C(=O)c2ccco2)C(C(=O)NC2CCCC2)c2ccncc2)cc1 (centres undefined),-13%,1%,0%,-12,4%,-16%
CCOC(=O)CN1C(=O)C(O)(C2CCc3ccccc3C2=O)c2ccccc21 (centres undefined),17%,19%,-2%,25,?,?
CCOc1ccc(-c2cccc(NC(=O)c3cccs3)c2)nn1,-19%,-2%,-2%,-8,?,?
O=C(CCS(=O)(=O)c1cccs1)Nc1ccc(C(=O)NC2CCN(Cc3ccccc3)CC2)cc1,4%,7%,-17%,-8,?,?
O=C(C1=C[C@H](C2CCCCC2)C[C@H](OCc2ccc(CO)cc2)O1)N1CCOCC1,8%,5%,6%,8,?,?
O=C(CCC(=O)N1CCOc2ccccc21)NCCc1ccccc1,2%,2%,15%,-18,-4%,1%
CCOc1nc2cnccc2n(CC(=O)Nc2cccc(C)c2C)c1=O,3%,1%,6%,15,-6%,-2%
COc1ccc(Nc2ccc(Nc3ccc(OC)cc3)nn2)cc1,13%,19%,-9%,26,-22%,2%
CCCc1nn2c(=O)cc(COC(=O)c3ccccc3NC(=O)c3ccc(Cl)cc3)nc2s1,.,.,.,.,-23%,?

# From PubChem BioAssay
